Measured values from ChEMBL document CHEMBL1961873, “Compounds: GSK PKIS; Assays: Nanosyn kinase panel” (2012).

The molecules below were run against T1, Muscle, skeletal receptor tyrosine-protein kinase (Homo sapiens) (UniProt O15146). Conditions: at 1 µM.
T1 sequence (whole entry): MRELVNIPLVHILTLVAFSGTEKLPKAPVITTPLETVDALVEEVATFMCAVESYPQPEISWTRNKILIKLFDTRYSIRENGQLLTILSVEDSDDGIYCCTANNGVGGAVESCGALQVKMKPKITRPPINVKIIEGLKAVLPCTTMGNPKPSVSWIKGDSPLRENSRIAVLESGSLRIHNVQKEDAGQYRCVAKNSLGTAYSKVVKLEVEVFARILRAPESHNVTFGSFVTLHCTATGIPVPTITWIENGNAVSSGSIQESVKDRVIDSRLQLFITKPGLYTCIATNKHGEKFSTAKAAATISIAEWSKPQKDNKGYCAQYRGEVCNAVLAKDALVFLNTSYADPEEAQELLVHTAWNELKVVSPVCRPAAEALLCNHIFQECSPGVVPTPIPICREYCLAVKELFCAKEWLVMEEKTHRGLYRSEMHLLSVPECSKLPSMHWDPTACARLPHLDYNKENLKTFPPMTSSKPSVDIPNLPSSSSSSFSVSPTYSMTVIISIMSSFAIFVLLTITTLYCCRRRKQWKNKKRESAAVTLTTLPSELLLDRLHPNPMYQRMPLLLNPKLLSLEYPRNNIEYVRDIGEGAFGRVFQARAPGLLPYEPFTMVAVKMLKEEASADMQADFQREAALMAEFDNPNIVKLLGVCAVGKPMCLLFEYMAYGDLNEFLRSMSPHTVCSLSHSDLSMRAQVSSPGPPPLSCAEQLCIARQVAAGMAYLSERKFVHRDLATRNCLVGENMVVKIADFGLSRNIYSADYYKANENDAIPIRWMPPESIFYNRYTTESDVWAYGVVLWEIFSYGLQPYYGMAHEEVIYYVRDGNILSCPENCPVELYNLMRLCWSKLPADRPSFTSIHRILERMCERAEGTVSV

Row | Structure (SMILES) | inhibition
1 | CCC(=O)Nc1ccc(C)c(-c2ccc(C(=O)NCC3CC3)cc2)c1 | 0.72%
2 | CN(C)CCOc1ccc(-c2cc(-c3ccc4c(c3)CCC4=NO)c(-c3ccncc3)o2)cc1 | -1%
3 | c1ccc(-c2n[nH]cc2-c2ccnc(-c3ccc(OCCN4CCOCC4)cc3)c2)nc1 | 9.04%
4 | COc1cccc(/C=N/Nc2ncnc3c2cnn3-c2cccc(OC)c2)c1 | 3.43%
5 | NCc1ccc(-n2c(-c3nonc3N)nc3cnccc32)cc1 | 8.78%
6 | Cc1ccc(C(=O)NC2CCC2)cc1-c1ccc(C(=O)NCC2CC2)cc1 | 3.12%
7 | COc1cc(Nc2ncc3c(C)nc(-c4cccc(Oc5ccccc5)c4)n3n2)cc(OC)c1OC | 4.06%
8 | Fc1ccc(-c2ncn(C3CCNCC3)c2-c2ccnc(Oc3ccc(F)c(F)c3)n2)cc1 | 4.68%
9 | COC(=O)Nc1nc2ccc(Sc3ccc(NC(=O)Nc4cc(C(F)(F)F)ccc4F)cc3)cc2[nH]1 | 78.7%
10 | NC(=O)c1cc(-c2ccc(F)cc2)cc(-c2ccncc2)c1N | 1.32%
11 | CN(C)CCCNc1nccc(-c2c(-c3ccc(F)cc3)nn3cc(C(F)(F)F)ccc23)n1 | 12.5%
12 | CCc1nccc2c1nc(-c1nonc1N)n2CC | 0.59%
13 | COc1ccc(-c2ccc3c(NC(=O)C4CC4)n[nH]c3n2)cc1 | 3.83%
14 | O=C1Nc2ccc(I)cc2C1=Cc1cc(Br)c(O)c(Br)c1 | 6.35%
15 | O=C(Nc1n[nH]c2nc(-c3ccc(O)cc3)c(Br)cc12)C1CC1 | 14%
16 | CS(=O)(=O)CCNCc1cc(-c2cc3c(Nc4ccc(OCc5cccc(F)c5)c(Cl)c4)ncnc3s2)cs1 | 8.6%
17 | Cc1nnc(-c2ccc(C)c(-c3ccc(C(=O)NCc4ccc(Cl)cc4)cc3)c2)o1 | 0.1%

Row | Structure (SMILES) | inhibition
18 | Cc1ccc(C(=O)NC(C)C)cc1-c1ccc(C(=O)NCC2CC2)cc1 | -2.53%
19 | O=C(Nc1ccc(Oc2ccc3[nH]c(NC(=O)c4ccccc4)nc3c2)cc1)Nc1cc(C(F)(F)F)ccc1F | 63.9%
20 | COc1cc(C)c(N(C)C(=O)CN(C)C)cc1Nc1nc(Nc2cccc(F)c2C(N)=O)c2cc[nH]c2n1 | 3.08%
21 | CN(C)c1ccc2c(c1)/C(=C/Nc1ccc(S(N)(=O)=O)cc1)C(=O)N2 | 46.8%
22 | c1ccc(Oc2ccc(Nc3ncc(-c4ccccc4)o3)cc2)cc1 | 2.81%
23 | COc1cccc(-n2cnc3c(N/N=C/c4ccncc4)ncnc32)c1 | 17.1%
24 | Fc1ccc(-c2ncn(C3CCNCC3)c2-c2ccnc(Oc3ccc(Oc4ccccc4)cc3)n2)cc1 | 8.37%
25 | O=C(NCC1CC1)c1ccc(-c2cccc(C(=O)NC3CC3)c2)cc1 | 7.49%
26 | N#Cc1ccc(Oc2nccc(-c3c(-c4ccc(F)cc4)ncn3C3CCNCC3)n2)cc1 | 0.9%
27 | COc1ccc2cc(-c3c(-c4ccncc4)nc(-c4ccc(S(C)(=O)=O)cc4C)n3C)ccc2c1 | 6.38%
28 | C/C(Nc1ccc(S(N)(=O)=O)cc1)=C1/C(=O)Nc2ccccc21 | 30.9%
29 | Fc1ccc(-c2c(-c3ccncc3)nc3n2CCS3)cc1 | 1.19%
30 | C#Cc1cccc(Nc2ncnc3ccc(OCCCCNCCS(C)(=O)=O)cc23)c1 | 2.93%
31 | COc1ccc2ncn(-c3cc(O[C@H](C)c4ccccc4Cl)c(C(N)=O)s3)c2c1 | 15%
32 | Fc1ccc(-c2nc3n(c2-c2ccncc2)CCS3)cc1 | 2.27%
33 | CCS(=O)(=O)c1ccc(OC)c(Nc2ncc(-c3cccc(-c4ccccc4F)c3)o2)c1 | 5.48%
34 | Nc1nccc(-c2c(-c3ccc(F)cc3)ncn2C2CCC(O)CC2)n1 (stereo not drawn) | 4.37%

Each molecule was assayed against Platelet-derived growth factor receptor alpha (Homo sapiens) (UniProt P16234). Conditions: at 0.1 µM.
Platelet-derived growth factor receptor alpha (Homo sapiens), sequence (P16234 whole entry): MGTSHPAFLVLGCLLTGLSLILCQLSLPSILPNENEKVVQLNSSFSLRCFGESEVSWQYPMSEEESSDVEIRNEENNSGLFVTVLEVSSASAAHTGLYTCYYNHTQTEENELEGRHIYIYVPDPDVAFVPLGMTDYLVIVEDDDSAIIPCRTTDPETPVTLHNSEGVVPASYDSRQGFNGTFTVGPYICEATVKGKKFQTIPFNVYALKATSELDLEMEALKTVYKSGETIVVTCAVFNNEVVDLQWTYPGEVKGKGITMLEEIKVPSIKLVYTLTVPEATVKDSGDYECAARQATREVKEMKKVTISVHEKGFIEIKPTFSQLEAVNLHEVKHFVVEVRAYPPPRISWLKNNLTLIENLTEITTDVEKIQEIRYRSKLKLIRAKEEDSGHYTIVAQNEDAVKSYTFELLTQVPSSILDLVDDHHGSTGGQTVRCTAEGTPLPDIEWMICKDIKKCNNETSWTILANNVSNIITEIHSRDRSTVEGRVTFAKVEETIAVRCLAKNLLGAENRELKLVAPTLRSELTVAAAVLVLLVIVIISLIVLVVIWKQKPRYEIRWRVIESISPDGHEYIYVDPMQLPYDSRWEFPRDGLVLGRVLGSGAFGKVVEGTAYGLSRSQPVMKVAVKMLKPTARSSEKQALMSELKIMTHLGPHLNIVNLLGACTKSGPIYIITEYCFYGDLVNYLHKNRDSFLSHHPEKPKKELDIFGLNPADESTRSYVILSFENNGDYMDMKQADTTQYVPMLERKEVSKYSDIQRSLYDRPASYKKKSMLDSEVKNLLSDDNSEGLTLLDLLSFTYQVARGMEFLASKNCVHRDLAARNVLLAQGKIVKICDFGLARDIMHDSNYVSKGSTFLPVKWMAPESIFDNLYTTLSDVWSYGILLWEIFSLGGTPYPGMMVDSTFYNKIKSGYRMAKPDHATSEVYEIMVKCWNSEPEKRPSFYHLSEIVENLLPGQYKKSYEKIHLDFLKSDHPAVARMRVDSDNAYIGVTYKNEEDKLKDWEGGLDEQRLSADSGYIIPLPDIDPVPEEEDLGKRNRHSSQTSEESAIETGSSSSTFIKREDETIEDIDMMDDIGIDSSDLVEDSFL

Row | Structure (SMILES) | inhibition
35 | CCC(=O)Nc1ccc(C)c(-c2ccc(C(=O)NCC3CC3)cc2)c1 | 3.2%
36 | CN(C)CCOc1ccc(-c2cc(-c3ccc4c(c3)CCC4=NO)c(-c3ccncc3)o2)cc1 | 3.05%
37 | c1ccc(-c2n[nH]cc2-c2ccnc(-c3ccc(OCCN4CCOCC4)cc3)c2)nc1 | 20.1%
38 | COc1cccc(/C=N/Nc2ncnc3c2cnn3-c2cccc(OC)c2)c1 | 2.69%
39 | NCc1ccc(-n2c(-c3nonc3N)nc3cnccc32)cc1 | 10.2%
40 | Cc1ccc(C(=O)NC2CCC2)cc1-c1ccc(C(=O)NCC2CC2)cc1 | 1.47%
41 | COc1cc(Nc2ncc3c(C)nc(-c4cccc(Oc5ccccc5)c4)n3n2)cc(OC)c1OC | 3.72%
42 | Fc1ccc(-c2ncn(C3CCNCC3)c2-c2ccnc(Oc3ccc(F)c(F)c3)n2)cc1 | 11%
43 | COC(=O)Nc1nc2ccc(Sc3ccc(NC(=O)Nc4cc(C(F)(F)F)ccc4F)cc3)cc2[nH]1 | 10.8%
44 | NC(=O)c1cc(-c2ccc(F)cc2)cc(-c2ccncc2)c1N | 3.04%
45 | CN(C)CCCNc1nccc(-c2c(-c3ccc(F)cc3)nn3cc(C(F)(F)F)ccc23)n1 | 12.9%
46 | CCc1nccc2c1nc(-c1nonc1N)n2CC | 5.23%
47 | COc1ccc(-c2ccc3c(NC(=O)C4CC4)n[nH]c3n2)cc1 | 3.05%
48 | O=C1Nc2ccc(I)cc2C1=Cc1cc(Br)c(O)c(Br)c1 | 2.96%
49 | O=C(Nc1n[nH]c2nc(-c3ccc(O)cc3)c(Br)cc12)C1CC1 | 25.9%
50 | CS(=O)(=O)CCNCc1cc(-c2cc3c(Nc4ccc(OCc5cccc(F)c5)c(Cl)c4)ncnc3s2)cs1 | 9.29%
51 | Cc1nnc(-c2ccc(C)c(-c3ccc(C(=O)NCc4ccc(Cl)cc4)cc3)c2)o1 | 4.51%

Row | Structure (SMILES) | inhibition
52 | Cc1ccc(C(=O)NC(C)C)cc1-c1ccc(C(=O)NCC2CC2)cc1 | 0.96%
53 | O=C(Nc1ccc(Oc2ccc3[nH]c(NC(=O)c4ccccc4)nc3c2)cc1)Nc1cc(C(F)(F)F)ccc1F | 27.8%
54 | COc1cc(C)c(N(C)C(=O)CN(C)C)cc1Nc1nc(Nc2cccc(F)c2C(N)=O)c2cc[nH]c2n1 | 4.02%
55 | CN(C)c1ccc2c(c1)/C(=C/Nc1ccc(S(N)(=O)=O)cc1)C(=O)N2 | 26.7%
56 | c1ccc(Oc2ccc(Nc3ncc(-c4ccccc4)o3)cc2)cc1 | 7.17%
57 | COc1cccc(-n2cnc3c(N/N=C/c4ccncc4)ncnc32)c1 | 17.9%
58 | Fc1ccc(-c2ncn(C3CCNCC3)c2-c2ccnc(Oc3ccc(Oc4ccccc4)cc3)n2)cc1 | 3.69%
59 | O=C(NCC1CC1)c1ccc(-c2cccc(C(=O)NC3CC3)c2)cc1 | 8.93%
60 | N#Cc1ccc(Oc2nccc(-c3c(-c4ccc(F)cc4)ncn3C3CCNCC3)n2)cc1 | 4.83%
61 | COc1ccc2cc(-c3c(-c4ccncc4)nc(-c4ccc(S(C)(=O)=O)cc4C)n3C)ccc2c1 | 7.63%
62 | C/C(Nc1ccc(S(N)(=O)=O)cc1)=C1/C(=O)Nc2ccccc21 | 13.8%
63 | Fc1ccc(-c2c(-c3ccncc3)nc3n2CCS3)cc1 | 4.27%
64 | C#Cc1cccc(Nc2ncnc3ccc(OCCCCNCCS(C)(=O)=O)cc23)c1 | 16.4%
65 | COc1ccc2ncn(-c3cc(O[C@H](C)c4ccccc4Cl)c(C(N)=O)s3)c2c1 | 10.4%
66 | Fc1ccc(-c2nc3n(c2-c2ccncc2)CCS3)cc1 | 6.42%
67 | CCS(=O)(=O)c1ccc(OC)c(Nc2ncc(-c3cccc(-c4ccccc4F)c3)o2)c1 | 10.8%
68 | Nc1nccc(-c2c(-c3ccc(F)cc3)ncn2C2CCC(O)CC2)n1 (stereo not drawn) | 2.63%
